Most compounds without a hit are left out; they make up all but 3.5% or so of the library.
TexasRed fluor: Total Fluorescence Counterscreen for Inhibitors of the Interaction of Thyroid Hormone Receptor and Steroid Receptor Coregulator 2; TRb/SRC2 Texas Red total fluorescence interference; Potency, µM (doses to about 106 µM), for inactives: at the highest dose fluorescence change, negative = quenching; 0.29% of 280,000 active; AID 1479, 2009; active = well fitted curve in either direction with a large enough effect; inconclusive = small, poorly fitted or top-dose-only effect
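Human TRβ ligand-binding domain (0.6 uM) and Texas Red SRC2 peptide (20 nM) in Tris buffer with 1 uM T3 and 5% DMSO were incubated with pinned compound for 5 hr at ambient temperature. Total fluorescence was computed as S + 2P (555/632 nm).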
TRb-SRC2 inh: qHTS for Inhibitors of the Interaction of Thyroid Hormone Receptor and Steroid Receptor Coregulator 2; Thyroid hormone receptor beta (Homo sapiens), P10828; TRbeta-SRC2 peptide binding, fluorescence polarization; receptor liganded with 1 µM T3; Potency, µM (doses to about 106 µM), for the others: at the top dose activity change, negative = inhibition, most hits filed as inhibitors; 0.065% of 280,000 active; AID 1469, 2008;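 also: plate controls were bound peptide for no effect and peptide without receptor for full effect; nearly all actives have a fitted effect of over 50% in size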
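Human TRb ligand-binding domain (0.6 uM) is mixed with 20 nM Texas Red SRC2 peptide and 1 uM T3; after compound addition and 5 hr at ambient temperature, polarization is measured and normalized to unbound and bound controls.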
Tau fibril FP: qHTS for Inhibitors of Tau Fibril Formation, Fluorescence Polarization; Microtubule-associated protein tau (Homo sapiens), P10636; 0.39% of 280,000 active; Potency, µM (series often up to 57.7 µM), without a hit: top-dose activity, negative = inhibition, actives largely listed as inhibitors; K18 P301L tau heparin fibrillization, Alexa594 FP, 6 h; AID 1468, 2008; also: nearly all actives have a fitted effect of over 55% in size
Target sequence (P10636 561-689 P618L limits assumed): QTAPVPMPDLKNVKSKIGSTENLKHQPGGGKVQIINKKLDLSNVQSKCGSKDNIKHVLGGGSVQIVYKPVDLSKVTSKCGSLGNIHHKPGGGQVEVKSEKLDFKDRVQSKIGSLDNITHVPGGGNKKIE
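Recombinant K18 P301L […], labeled with Alexa 594 at 0.24 uM over 15 uM unlabeled; heparin inducer 20 uM final; 37 C, 6 hr; FP endpoint.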
Tau fluor cs: Counterscreen qHTS for Inhibitors of Tau Fibril Formation, Fluorescence Polarization | tau K18 P301L Alexa594 fluorescence, heparin fibrillization | Potency, µM (top dose mostly 57.7 µM), for inactives: at the top dose activity change, negative = decrease | 0.93% of 280,000 active | AID 1463, 2008; also: nearly all actives have a fitted effect of over 55% in size
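Human tau K18 P301L (15 uM unlabeled, 0.24 uM Alexa 594-labeled) in 100 mM sodium acetate pH 7 with 20 uM heparin, 6 hr at 37 C. ThT 30 uM added, 1 hr ambient; Alexa 594 FP and total fluorescence read at 555/632 nm.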
KDM4E inh: qHTS Assay for Inhibitors of Human Jumonji Domain Containing 2E (JMJD2E) | AID 2147, 2009 | 1.6% of 230,000 active | JMJD2E catalytic domain, FDH-coupled NADH fluorescence (FDH is formaldehyde dehydrogenase) | Lysine-specific demethylase 4E (Homo sapiens), B2RXH2 | Potency, µM (highest dose often 57.1 µM), without a hit: at the highest dose activity change, negative = inhibition, most hits filed as inhibitors; active = well fitted inhibition curve with a large enough effect, not every such curve was filed as active; inconclusive = small, poorly fitted or top-dose-only effect, or another doubt; inactive = no such curve, though single readings can be large or run the other way;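 also: 0% = wells with enzyme and -100% = buffer wells without enzyme; nearly all actives have a fitted effect of over 50% in size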
Target sequence (B2RXH2 1-337 limits assumed): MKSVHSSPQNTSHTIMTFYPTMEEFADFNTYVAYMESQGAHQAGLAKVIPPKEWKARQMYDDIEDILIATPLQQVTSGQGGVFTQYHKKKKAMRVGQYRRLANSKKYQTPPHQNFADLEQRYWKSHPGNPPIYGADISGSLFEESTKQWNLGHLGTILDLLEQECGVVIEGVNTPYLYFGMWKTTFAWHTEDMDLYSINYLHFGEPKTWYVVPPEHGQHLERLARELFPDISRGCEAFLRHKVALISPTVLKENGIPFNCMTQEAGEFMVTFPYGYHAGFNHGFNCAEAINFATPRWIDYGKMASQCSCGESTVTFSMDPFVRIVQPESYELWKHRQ
Tau ThT inhib: qHTS for Inhibitors of Tau Fibril Formation, Thioflavin T Binding. recombinant tau K18 P301L, heparin-induced fibrillization, ThT fluorescence. Potency, µM (highest dose often 57.4 µM), inactives show at the highest dose activity, negative = inhibition, actives largely listed as inhibitors. 2.1% of 270,000 active. Microtubule-associated protein tau (Homo sapiens), P10636. AID 1460, 2008; also: nearly all actives have a fitted effect of over 55% in size
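Fibril formation assay: tau K18 P301L at 15 uM with trace Alexa 594 label, heparin inducer 20 uM, pH 7 sodium acetate buffer, 37 C for 6 hr; endpoint ThT signal.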
An asterisk follows results filed as active; ? = inconclusive; . = no result shown; [ ] = another dose, or the depositor's remark. Unless noted, calls follow the shape of the dose curve; as a rule, active = well fitted curve in the direction sought with a large enough effect; inconclusive = small, poorly fitted or top-dose-only effect, or another doubt; inactive = no such curve, though single readings can be large; an effect the other way counts as inactive or inconclusive. Unless noted, % is scaled to controls: 0 for no effect and ±100 for the full control effect; potency is read from the fitted curve at half-maximal effect.

SMILES | TexasRed fluor | TRb-SRC2 inh | Tau fibril FP | Tau fluor cs | KDM4E inh | Tau ThT inhib
Cc1cc2c(C)nc(N/N=C/c3ccc(F)cc3)nc2o1 | 0.8% | -2.3% | 6.1% | -14.9% | -2.7% | ?
COc1cccc2c1Oc1nc(-c3ccccc3)nc(SCC(=O)Nc3ccccc3)c1C2 | -2.1% | -9.7% | -7.4% | -15.4% | . | -5.4%
O=S(=O)(Nc1ncccn1)c1ccc(NS(=O)(=O)c2cc(Cl)ccc2Cl)cc1 | -2.4% | -1.0% | -0.5% | -4.1% | 1.4% | -6.0%
CCc1cc2c(=O)c(-c3cscn3)coc2c(CN(C)C)c1O | 0.6% | 3.4% | 6.1% | -4.7% | ? | -1.2%
C=C(C)COc1ccc(-c2[nH]ncc2-c2ccc(OC)c(OC)c2)c(O)c1 | -4.8% | 4.5% | 8.0% | 25.1µM*[quencher] | ? | -9.6%
CC(C)c1ccc(NC(=O)c2snc3ccc(Cl)cc23)cc1 | 2.5% | 6.2% | 22.4µM* | ? | -3.6% | ?
O=C(CCN1C(=O)/C(=C/c2cccc(Br)c2)SC1=S)Nc1cccnc1 | -4.0% | -5.6% | -17.3% | -22.0% | -0.5% | ?
COc1ccc(NC(=O)c2sc3nc4c(cc3c2N)CN(C(C)C)CC4)c(OC)c1 | -5.1% | 1.8% | ? | 14.1µM*[quencher] | . | 12.6µM*
O=C(Nc1ccccc1)Nc1nnc(CSCc2ccccc2Cl)s1 | 0.4% | -0.9% | 10µM* | ? | 14.2% | 21.4%
O=C(Cc1cc(=O)[nH][nH]1)N/N=C/C(Cl)=C/c1ccccc1 | -16.3% | -6.8% | ? | ? | -16.9% | 2.82µM*
COc1ccccc1Nc1nc(N)nc(CSC(=S)N2CCC(C)CC2)n1 | 6.7% | 15.5% | 3.0% | 0.7% | 6.7% | 1.0%
COc1ccc(C2c3c(-c4ccccc4O)n[nH]c3C(=O)N2Cc2ccco2)cc1 (stereo unspecified) | -1.3% | -2.9% | -4.3% | ? | -7.6% | -0.3%
COc1ccc(N=CC2=C(O)c3ccccc3C2=O)cc1 | -2.2% | -7.6% | -8.3% | -14.2% | 12.1% | 2.24µM*
COC(=O)c1c(C)c2c(C)cc3ccccn3c-2c1C(=O)OC | -0.9% | -0.9% | 17.0% | ? | 9.0% | 12.6µM*
CCOC(=O)C1=C(C)NC(=O)NC1c1ccc(Br)o1 (stereo unspecified) | -7.2% | -9.1% | 0.0% | 3.1% | -2.7% | 2.2%
CCCCc1ccc(C(=O)Nc2ccc3nc(N4CCN(CC)CC4)cc(C)c3c2)cc1 | -2.2% | -0.1% | -11.1% | ? | . | ?
Oc1ccc(-c2nc3ccccn3c2Nc2ccc3c(c2)OCCO3)cc1 | 0.1% | 0.2% | 13.4% | ? | . | ?
COc1cccc(-n2ccn(CC(=O)c3ccc(F)cc3)c(=O)c2=O)c1 | -11.6% | 1.1% | -12.2% | -8.0% | . | -5.2%
COc1cccc(CNC(=O)C2CCN(c3ncnc4c3nc3n4CCCCC3)CC2)c1 | 20µM*[quencher] | -9.7% | -6.7% | -4.5% | . | 0.2%
C=CCNC(=O)c1c2c(nc3ccccc13)-c1ccccc1CC2 | 3.5% | -16.4% | -3.5% | -1.6% | ? | -1.2%
COC(=O)c1c(NC(=O)Cc2cccs2)sc(C)c1C | -4.2% | 4.8% | -0.7% | -12.9% | ? | -17.5%
NC(=O)[C@H]1CC2(CC(c3cccc(NC(=O)CC(c4ccccc4)c4ccccc4)c3)=NO2)CN1C(=O)c1ccccc1C(=O)c1ccccc1 (stereo partly specified) | 0.7% | -3.0% | -15.8% | -16.2% | 3.4% | -9.5%
Cc1csc(NC(=O)c2cc(-c3ccco3)nc3ccccc23)n1 | 7.08µM*[quencher] | -20.6%[53 µM] | 6.6% | -2.7% | -0.7% | 2.3%
COc1ccc(CCNc2nc(SCc3cccc(F)c3)nc3ccccc23)cc1OC | 0.6% | 8.5% | -5.4% | -13.1% | . | -1.4%
O=C(CSc1ncc(-c2ccccc2)[nH]1)Nc1ccccc1 | -1.7% | 1.7% | 11.9% | ? | 5.6% | -13.0%
SMILES | TexasRed fluor | TRb-SRC2 inh | Tau fibril FP | Tau fluor cs | KDM4E inh | Tau ThT inhib
O=[N+]([O-])c1ccc(-c2csc(N3CCc4ccccc4C3)n2)cc1 | 0.4% | 3.3% | 11.1% | ? | 12.6% | 5.01µM*
Cc1[nH]c2ccccc2c1/C=N/Nc1nc(Nc2ccc(F)cc2)nc(N2CCOCC2)n1 | -2.5% | 9.4% | ? | 31.6µM*[quencher] | -0.7% | 28.2µM*
Cc1nc2ccc(N=NN(C)C)cc2[nH]1 | -4.9% | 8.3% | ? | ? | ? | 10µM*
Cc1ccc(NS(=O)(=O)c2ccc(NC(=O)c3cccc(NC(=O)C(C)C)c3)cc2)cc1 | -5.4% | 4.4% | ? | ? | -1.3% | 17.3%
COc1cc(/C=N/NC(=O)CCn2c3ccccc3c3ccccc32)ccc1O | 0.6% | 0.3% | 9.6% | 25.1µM*[quencher] | -10.2% | ?
Cn1c(O)c(N=NC(=O)c2ccccc2O)c2ccccc21 | -9.6% | 4.3% | 8.1% | -10.7% | 7.0% | 12.6µM*
CC(C)Oc1ccc(CNC(=O)CN2C(=O)c3cccnc3Oc3ccc(Cl)cc32)cc1 | 20µM*[quencher] | -0.9% | -0.6% | -4.2% | . | 1.2%
C/C(=N\Nc1cccc2cccnc12)c1ccc[nH]1 | -4.6% | -5.6% | 14.2% | ? | -7.9% | 4.47µM*
CCOC(=O)c1c(NC(=O)/C=C/c2ccc(OC)c(OC)c2)sc(C(C)=O)c1C | 562µM*[quencher] | -19.4%[53 µM] | -1.8% | 2.0% | . | -1.9%
O=c1/c(=C/c2ccc(O)c([N+](=O)[O-])c2)sc2nc3ccccc3n12 | -2.1% | -3.0% | 2.0% | -19.8% | 7.1% | 2µM*
CCOC(=O)c1c(-c2ccc(Cl)cc2)cn2ccccc12 | -1.6% | 7.4% | 1.1% | -17.6% | ? | -17.4%
C[C@H](N)C(=O)N[C@@H](Cc1ccc(F)cc1)C(=O)N[C@@H](CCCN=C(N)N)C(=O)N[C@@H](CC1CCCCC1)C(=O)N[C@@H](CCCCN=C(N)N)C(=O)N[C@@H](Cc1ccc(O)cc1)C(N)=O | 5.1% | 2.6% | . | . | . | .
COc1ccc(N=C2NC(=O)S/C2=C\c2ccc(N(C)C)cc2)cc1 | 50.1µM*[fluorescent] | 31.6µM* | ? | ? | 2.4% | 1.12µM*
CC(=O)Nc1ccc(S(=O)(=O)Nc2nc3ccccc3nc2Nc2ccc(S(N)(=O)=O)cc2)cc1 | -0.3% | -2.1% | -3.7% | -26.1% | ? | ?
O=C1NC[C@@H](Cc2ccc(O)cc2)N(CCc2cccc3ccccc23)C1=O | -1.7% | -3.3% | 7.4% | 4.4% | -16.7% | -2.8%
